USP1 inh: USP1/UAF1 (human) deubiquitinase inhibition. O94782. recombinant USP1/UAF1, Ub-Rhodamine cleavage fluorescence. Potency, µM (top dose mostly 57.1 µM), inactives show top-dose activity change, negative = inhibition, usual class: inhibitors. 0.23% of 390,000 active. AID 743255; further: on the % scale 0 is the no-effect control and ±100 the full control effect; nearly all actives have a fitted effect of over 60% in size
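Step one: compound is pinned into 1nM USP1/UAF1 in HEPES pH 7.8 buffer with TCEP. Step two: 15 min room-temperature incubation. Step three: Ub-Rho (150nM final) starts cleavage, tracked by fluorescence over six one-minute reads.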
TSG101-PTAP inh: blocks PTAP/TSG101 interaction to inhibit HIV-1 budding | AID 493005 | Fluorescence polarization, FITC-PTAP peptide / Tsg101 binding | Potency, µM (doses to about 115 µM), without a hit: at the top dose activity change, negative = inhibition, usual class: inhibitors | 340,000 tested, under 10 active; active means well fitted inhibition curve with a large enough effect in the main read-out, with a control signal flat, not every such curve was filed as active; inconclusive means small, poorly fitted or top-dose-only effect, or effect the other way, or a change in a side signal; inactive means no such curve, though single readings can be large or run the other way; further: % of control where 0% means no effect
Target sequence (Q99816 whole entry, looked up): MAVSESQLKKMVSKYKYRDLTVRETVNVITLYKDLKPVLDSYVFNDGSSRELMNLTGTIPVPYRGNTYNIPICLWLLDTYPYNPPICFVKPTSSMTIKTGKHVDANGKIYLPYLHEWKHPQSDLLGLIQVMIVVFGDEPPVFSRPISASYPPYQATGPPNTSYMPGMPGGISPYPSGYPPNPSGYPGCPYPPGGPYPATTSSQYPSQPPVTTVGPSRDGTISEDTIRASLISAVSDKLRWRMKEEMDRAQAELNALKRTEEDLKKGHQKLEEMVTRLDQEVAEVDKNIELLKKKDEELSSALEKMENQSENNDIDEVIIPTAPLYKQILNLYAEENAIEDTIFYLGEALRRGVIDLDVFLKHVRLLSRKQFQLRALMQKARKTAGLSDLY
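Steps: Tsg101 binding domain dispensed (10 uM final), compounds pinned in DMSO, FITC-labeled PTAP-motif peptide added (50 nM final); after 20 min binding at room temperature, polarization measured.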
GCN5L2 inh: inhibitors of human GCN5L2 histone acetyltransferase | Potency, µM (highest dose often 58.9 µM), inactives show at the highest dose activity change, negative = inhibition, actives largely listed as inhibitors | 0.21% of 390,000 active | GCN5L2 HAT assay, ThioGlo1 CoA-SH fluorescence | AID 504327; further: on the % scale 0 is the no-effect control and ±100 the full control effect
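Enzyme at 20nM final was mixed with library compounds for 15 min at room temperature. Peptide H3(1-25) at 75uM, acetyl-CoA at 70uM and ThioGlo1 at 50uM were then added. Plates were read immediately and after 20 min (Ex340nm/Em540nm).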
PLK1 PBD inh: PLK1 (human) polo-box domain binding inhibition | P53350 | Plk1 PBD binding of FITC phosphopeptide, fluorescence polarization | Potency, µM, for inactives: max response, negative = inhibition, hits mostly inhibitors | 2.8% of 360,000 active; further: series mostly up to about 57 µM; on the % scale 0 is the no-effect control and ±100 the full control effect; nearly all actives have a fitted effect of over 65% in size
VDR inhibitor: vitamin D3 receptor (human) inhibition | AID 504847 | P11473 | 0.93% of 400,000 active | VDR-SRC2-3 peptide fluorescence polarization, 2 h | Potency, µM, for inactives: max response, negative = inhibition, hits mostly inhibitors; further: on the % scale 0 is the no-effect control and ±100 the full control effect
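Compounds are added to VDR with labelled SRC2-3 coactivator peptide and held 2 h at room temperature. Inhibition of the VDR–peptide interaction is then read as a change in fluorescence polarization.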
The depositor's hits bear a star; ? = inconclusive; · = not tested or not shown; ! = a repeat was not active; [ ] = remark or other dose. The list is not random: actives were taken first. Their share in the collection is about 3%. Unless noted, the call rests on the fitted dose curve; in most records, active means well fitted curve in the direction sought with a large enough effect; inconclusive means small, poorly fitted or top-dose-only effect, or another doubt; inactive means no such curve, though single readings can be large; an effect the other way counts as inactive or inconclusive. Potency means the concentration at half of the fitted maximal effect.

SMILES	USP1 inh	TSG101-PTAP inh	GCN5L2 inh	PLK1 PBD inh	VDR inhibitor
O=C(N/N=C/c1ccc(O)cc1)c1[nH]c2ccc(Br)cc2c1-c1ccccc1	-12%	-3%	-4%	-3%	5%
CCOn1c(=O)c(-c2ccc(Cl)cc2)[n+]([O-])c2ccccc21	-10%	-11%	-1%	21µM*	?
CCc1c(C(=O)NCCc2ccc(N3CCCCC3)cc2)[nH]c2ccc(Cl)cc12	·	·	-12%	·	-2%
Cc1cccc(N2CCN(C(=O)c3ccc4c(c3)NC(=O)C(CSCc3cccc(F)c3)N4)CC2)c1C (stereo unspecified)	·	·	28µM*	·	·
CCC(C(=O)NC(C)c1ccccc1)C(=O)NC(C)c1ccccc1 (stereo unspecified)	-13%	1%	2%	3%	3%
COc1ccc(-c2cc3c(nn2)-c2ccccc2C3=O)cc1	-22%	-1%	-4%	24µM*	79µM*
Cc1coc(C)c1C(=O)CC1(O)C(=O)N(Cc2ccccc2)c2ccccc21 (stereo unspecified)	-9%	-3%	·	27µM*	-23%
COCCNC(=O)COC(=O)c1nsc(Cl)c1Cl	-8%	-7%	-5%	27µM*	-5%
CCCCCNC(=O)c1ccc2c(=O)[nH]c3c(C(=O)NCC4CCCO4)sc(=S)n3c2c1 (stereo unspecified)	-26%	-10%	1%	27µM*	-8%
CCOc1ccccc1NC(=O)CSc1nc2nc(-c3cccs3)cc(C(F)(F)F)c2c(=O)[nH]1	-5%	1%	16%	21µM*	3%
Cc1cc(N2C(=O)C(O)=C(C(=O)c3ccc(C)o3)C2c2cccc(Oc3ccccc3)c2)no1 (stereo unspecified)	-20%	-12%	0%	24µM*	?
CCN1CCN(c2cc(N3CCN(C(=O)c4ccco4)CC3)c3c4c(onc24)-c2ccccc2C3=O)CC1	?	?	-4%	40%	-5%
O=S(=O)(Nc1ccc(Br)cc1)c1cccc(NC(=S)NCCN2CCOCC2)c1	-17%	1%	4%	?	-5%
O=Cc1ccc2noc(-c3ccc(F)cc3)c2c1	-21%	?	-4%	24µM*	-4%
COc1ccc(-c2noc(CN(C(=O)C(C)Oc3ccc(C)cc3)C(C)C)n2)cc1 (stereo unspecified)	2%	·	-13%	·	6%
Nc1ccc2nc(SCC(=O)c3ccccc3)sc2c1	-11%	-1%	-19%	-22%	-10%
CCc1cc2c(cc3c(=O)n(CC(=O)N4CCN(c5cccc(C)c5C)CC4)nc(CC)n32)s1	-25%	·	-1%	·	8%
O=C(/C(=C/c1cccnc1)n1ccnc1)c1ccc(Cl)cc1Cl	-13%	-2%	-6%	?	50µM*
COc1ccc(-n2c(SCC(=O)NC3CCCCC3)nc3c([nH]c4ccccc43)c2=O)cc1	-18%	·	4%	·	-12%
C=CCNC(=S)Nc1ccc(Cl)cc1	1%	-5%	-5%	13µM*	-1%
OC1c2c(F)cccc2N=C2CCCCCN21 (stereo unspecified)	·	·	·	-10%	·
CCOC(=O)c1ccc(NC(=O)c2ccc(C)c(S(=O)(=O)N3CCOCC3)c2)cc1	-20%	-1%	?	27µM*	-11%
Cc1cc(C)cc(N(CC(=O)NCC2CCCO2)C(=O)CN2C(=O)COc3ccccc32)c1 (stereo unspecified)	-11%	-4%	-16%	30µM*	-18%
Cc1nn(Cc2ccccc2)c2c1C(c1cccc(Cl)c1)C(C#N)=C(N)O2 (stereo unspecified)	-9%	-6%	-3%	27µM*	?
Clc1ccccc1-c1nc(NC2CCNCC2)c2ccccc2n1	·	·	28µM*	·	40µM*
SMILES	USP1 inh	TSG101-PTAP inh	GCN5L2 inh	PLK1 PBD inh	VDR inhibitor
O=C1CCCc2c1oc1c2CCCC1	6%	-9%	·	-27%	3%
COc1ccc(OCC(O)Cn2c(=N)n(CCN3CCCCC3)c3ccccc32)cc1 (stereo unspecified)	-28%	-7%	-3%	2.7µM*	-11%
Cc1ccc(-n2sc3ccccc3c2=O)cc1S(=O)(=O)N1CCCCC1	-19%	2%	2.2µM*	0.84µM*	?
O=C(Cn1c(-c2ccccc2)c[n+]2ccsc12)c1ccc([N+](=O)[O-])cc1	-22%	-5%	-10%	30µM*	-26%
N#Cc1cccc(-c2nccc(-n3ccnc3)n2)c1	·	·	-19%	·	50µM*
O=C(Cn1nnc2ccccc2c1=O)N[C@H](C(=O)O)c1ccccc1	-18%	-5%	0%	30µM*	-19%
CSc1ccccc1C(=O)Nc1cc2c(cc1C(=O)O)OCCCO2	-22%	0%	0%	30µM*	-18%
CCOc1ccc(N(CC(=O)O)S(=O)(=O)c2cccnc2)cc1	-12%	-1%	-3%	-10%	-10%
NS(=O)(=O)c1ccc(CNC(=O)CCCSc2ccccc2)cc1	-12%	-5%	-3%	30µM*	-7%
COc1cccc(-c2[nH]nc3c2C(c2ccsc2)C(C#N)=C(N)O3)c1 (stereo unspecified)	?	-2%	-26%	?	-22%
O=C(CCn1cnc2ccccc21)N/N=C/c1ccc(O)cc1	-13%	-2%	-9%	-5%	1%
COC(=O)c1sccc1S(=O)(=O)N(CC(=O)NCc1ccc(C)cc1)c1ccc(Cl)cc1	1%	·	25%	·	-12%
Cc1cc(=O)[nH]c(SCC(=O)OCc2ccccc2)c1C#N	-8%	-2%	3%	21µM*	-23%
Cc1ccccc1C(=O)Nc1cccc(N)c1	-4%	1%	0%	-1%	7%
Cc1cccc(CSc2nc3c(sc4ccccc43)c(=O)n2CCC(=O)NC(C)C)c1	4%	·	-11%	·	13%
Brc1ccc(OCCN2CCOCC2)cc1	-11%	1%	-2%	-19%	-13%
C[C@@H](NC(=O)[C@@H]1Cc2ccccc2CN1C(=O)OC(C)(C)C)C(=O)NC1CCCC1	-9%	-10%	1%	30µM*	?
O=C(NCc1ccc(OC(F)(F)F)cc1)c1cccc2c1C(=O)c1ccc(N3CCC(Cc4ccccc4)CC3)cc1S2(=O)=O	390%	·	-4%	-18%	-22%
O=C/C=C/c1c(-c2ccccc2)cc2oc3ccccc3cc1-2	?	-7%	-10%	-12%	35µM*
CCCCN(C)C(=O)Cc1c(OC)ccc2cc(Br)ccc12	-17%	0%	-2%	24µM*	22µM*
O=C(O)C(c1ccccc1)N1C(=O)/C(=C\c2ccc(-c3ccc(Br)cc3)o2)SC1=S (stereo unspecified)	-4%	?	?	-9%	?
COc1ccc(NS(=O)(=O)c2cc([N+](=O)[O-])ccc2NN=Cc2ccccc2OCC(=O)O)cc1	?	0%	-20%	?	?
Clc1ccccc1CSc1nnc(Cn2cnc3ccccc32)n1-c1ccccc1	-3%	-5%	0%	-6%	-4%
c1ccc(-c2nnc3sc(-c4ccncc4)nn23)cc1	7%	1%	-3%	?	-20%
c1ccc(SCCc2ccncc2)cc1	-27%	-7%	-6%	21µM*	1%
C/C(C/C(C)=C1/SC(=S)NC1=O)=C1\SC(=S)NC1=O	?	-8%	-26%	19µM*	?
